Where “and” joins values, the source holds several entries; their conditions need not be identical. Equal entries are not always repeated. Results filed as inconclusive are left out. Calls of active or inactive are those of the source. Unless noted, calls follow the shape of the dose curve; as a rule, active = well fitted curve in the direction sought with a large enough effect; inconclusive = small, poorly fitted or top-dose-only effect, or another doubt; inactive = no such curve, though single readings can be large; an effect the other way counts as inactive or inconclusive.

The values that follow come from PubChem BioAssay (NCATS).

Assay [1] in a line: AP1 Signaling Pathway (AID 357; active = well fitted curve in either direction with a large enough effect, not every such curve was filed as active;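 also: ME-180 reporter cells stimulated with EGF at its EC50 level; % is scaled to controls: 0 for no effect and ±100 for the full control effect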). The procedure, abridged: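 AP-1-bla ME-180 cells, Opti-MEM + 0.5% dialyzed FBS, plated overnight 37 °C. Cpd titration + EC50 EGF, 5 h 37 °C. CCF4 2.5 h RT; ex 405, em 460/530 ratio → %activity, AC50.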
Assay [2] is described as follows: Stat Signaling Pathway (AID 446; active = well fitted curve in either direction with a large enough effect, not every such curve was filed as active;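 also: ME-180 cervical cancer cells given 40 pM IL-6 alongside compound; SIE-controlled beta-lactamase reporter measured as 460/530 nm FRET emission ratio; % is scaled to controls: 0 for no effect and ±100 for the full control effect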). The method in brief: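 Normalization used AC90 stimulation (300 pM IL-6) and AC90 inhibition (125 nM pan-JAK inhibitor at 40 pM IL-6). The underlying signal is SIE-driven beta-lactamase in ME-180 cells after 5 h IL-6 exposure with compound.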
The target of assay [3] is Glucocorticoid receptor (Homo sapiens) (UniProt P04150). Briefly: GR-GFP Redistribution (AID 450;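 active = compounds whose dose series gives a full or clear partial fitted curve of increased nuclear translocation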; also: potency is read from the fitted curve at half-maximal effect). The settings on record: U2OS GR-GFP nuclear translocation, laser cytometry, 2 h.
Assay [4] shares this target. Briefly: GR-EFC Redistribution (AID 451; calls by dose curve; also: potency is read from the fitted curve at half-maximal effect). The settings on record: CHO-K1 GR-EFC translocation, beta-gal luminescence, 2 h. The method in brief: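 Translocation of GR-ED fusion to nuclear EA restores b-gal, read by luminescence after 1 h room-temperature detection. Engineered CHO-K1 biosensor cells, 1,000/well, exposed 2 h at 37 C to titrations up to 46 uM final.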
Assay [5] concerns the target Mitogen-activated protein kinase 10 (Mus musculus) (UniProt Q61831). Briefly: JNK3 AlphaScreen Assay (AID 530; active = well fitted curve in either direction with a large enough effect, not every such curve was filed as active;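 also: kinase came from lysate of stimulated human HepG2 cells; signal reports phosphorylation of biotinylated GST-cJun 1-79 at Ser73 with 10 µM ATP; % is scaled to controls: 0 for no effect and ±100 for the full control effect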). The procedure, abridged: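 Kinase buffer: 20 mM Tris-HCl pH 7.6, 10 mM MgCl2, 1 mM DTT, 0.1 mM Na3VO4, 0.01% Tween-20; ATP 10 uM. Substrate biotin-GST-cJun(1-79), enzyme from activated HepG2 lysates. Detection by Ser73 phospho-antibody AlphaScreen.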
In assay [6] the target is 3',5'-cyclic-AMP phosphodiesterase 4B (Homo sapiens) (UniProt Q07343). Briefly: qHTS Assay for Inhibitors of PDE-IV (AID 607; active = well fitted activation curve with a large enough effect in the main read-out, with a control signal flat, not every such curve was filed as active; also: % of control where 0% means no effect). The procedure, abridged:
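HEK293 ACTOne cells with CNG channel (1000/well), endogenous PDE4; membrane potential dye, compounds up to 22.9 uM final. Fluorescence Ex 535/Em 590; RO 20-1724 (100 uM final) as reference.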

A short description of assay [7]: qHTS Assay for Lipid Storage Modulators (AID 1519; calls by dose curve). Particulars: Drosophila S3 cells, BODIPY lipid droplet/cell ratio, laser cytometry, cells loaded with oleic acid; for activity change, negative = inhibition: at 57.5 µM (top of the series). The procedure, abridged:
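Cells seeded at 5,000 per well were treated with compounds over a concentration series and loaded with oleic acid (400 uM, as added). Lipid droplet fluorescence (488 nm excitation, 500-530 nm channel) was read by laser-scanning cytometry and normalized to 20 uM Triacsin C.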

The target of assay [8] is DNA dC->dU-editing enzyme APOBEC-3G (Homo sapiens) (UniProt Q9HC16). Briefly: qHTS for inhibitors of Vif-A3G interactions: Validation (AID 588379). Also: 0% is about no effect. The method in brief: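 Yellow fluorescence (Ex 488, Em 500-530) of Vif-coexpressing HeLa A3G-eYFP cells, scanned by Acumen cytometer, reports blocked A3G degradation. Cells plated at 700/well overnight at 37 deg C before compound addition, then a further overnight compound incubation at 37 deg C.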

Assay [9] has as its system Zika virus NS2B-NS3 protease. Description: Primary screen GU AMC qHTS for Zika virus inhibitors (AID 1347154).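 Also: 0% = no-inhibitor control and -100% = no-enzyme control; nearly all actives have a fitted effect of over 70% in size.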 The procedure, abridged: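 Fluorogenic AMC-substrate cleavage by noncovalent NS2B-NS3 protease complex (25 nM, pH 8.0 Tris buffer with Tween 20) followed for 15 minutes at room temperature (~20% conversion). Percent inhibition from ex340/em450 signal change, fitted by 4-parameter Hill equation.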

The nature of assay [10]: Primary qHTS for small molecule stabilizers of the endoplasmic reticulum resident proteome: Secreted ER Calcium Modulated Protein (SERCaMP) assay (AID 1508630). Also: % is scaled to controls: 0 for no effect and ±100 for the full control effect. The procedure, abridged:
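The SH-SY5Y reporter protocol was run at 3 concentrations up to 38.3 uM (primary) or 11 concentrations (follow-up): 16 h compound, 100 nM thapsigargin for 4 h, then extracellular luciferase luminescence.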

Assay [11] addresses Guanine nucleotide-binding protein G(i) subunit alpha-1 (Homo sapiens) (UniProt P63096). Briefly: qHTS Assay for Inhibitors of RGS12 GoLoco Motif Activity (Green Fluorophore) (AID 879).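 Also: 0% = labeled peptide with Gαi1 and full inhibition = labeled peptide alone without protein; negative values mean loss of peptide binding seen as reduced polarization.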 The procedure, abridged: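 A drop in FITC polarization marked displacement of the FITC-tagged RGS12 GoLoco peptide (10 nM) from Gαi1 (50 nM). Compounds were incubated 10 min at room temperature in Tris pH 7.5 buffer containing 150 mM NaCl, 0.1 mM GDP and 0.05% NP40; unlabeled peptide titration served as control.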

Assay [12] deals with Pyruvate kinase (Leishmania mexicana) (UniProt Q27686). Description: qHTS Validation Assay for Inhibitors of Leishmania Mexicana Pyruvate Kinase (AID 945).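 Also: 0% = DMSO only neutral control wells.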 The procedure, abridged:
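An endpoint luciferase assay: 0.2 nM LmPYK E451W turns over 0.5 mM PEP with 0.1 mM ADP for 1 h at room temperature, pH 7.2, before PKLight addition. Values are normalized to DMSO-only wells.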

The target of assay [13] is Pyruvate kinase PKM (Homo sapiens) (UniProt P14618). Description: qHTS Assay for Activators of Human Muscle Pyruvate Kinase (AID 954; active = well fitted curve in the direction sought with a large enough effect, not every such curve was filed as active;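 also: 0% = uninhibited enzyme and -100% = no enzyme or full thiadiazolimine inhibition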). The procedure, abridged: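 Compound pinned into substrate mix (0.5 mM PEP, 0.1 mM ADP), then 0.1 nM PKM2 added; 1 h, RT. Stop/detection luciferase reagent added, luminescence read. Normalized to no-inhibition and no-enzyme or reference-inhibitor controls.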

In assay [14] the target is Alpha-galactosidase A (Homo sapiens) (UniProt P06280). Briefly: Counterscreen for Glucocerebrosidase Inhibitors: qHTS Assay for Human alpha-Galactosidase at pH 4.5 (AID 992). Also: 0% is about no effect. The method in brief:
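Steps: enzyme (2 nM final), then compound across 0.7 nM to 77 uM, then 80 uM fluorogenic galactopyranoside substrate; incubate 20 min at room temperature; quench at pH 10; measure fluorescence at 365/440 nm.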

For assay [15], the target named is alpha-glucosidase (Oryza sativa, rice) (UniProt Q653V4). Description: Counterscreen for Glucocerebrosidase Inhibitors: qHTS Assay for Rice alpha-Glucosidase at pH 5.0 (AID 997).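 Also: 0% = full activity with enzyme and -100% = basal without enzyme.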 The method in brief:
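Endpoint fluorogenic assay at pH 5.0: compounds (0.7 nM to 77 uM) titrated against 4 nM rice enzyme and 400 uM 4-MU-alpha-glucoside for 20 min at room temperature; NaOH/glycine stop, read ex 365/em 440 nm, Hill-fitted AC50.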

The target of assay [16] is Alpha-galactosidase (Coffea arabica) (UniProt Q42656). Briefly: Counterscreen for Glucocerebrosidase Inhibitors: qHTS Assay for Coffee Bean alpha-Galactosidase at pH 5.9 (AID 998).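 Also: plate controls were uninhibited enzyme for no effect and no-enzyme basal signal for full effect.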 The procedure, abridged:
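Fluorogenic 4-MU substrate hydrolysis, 80 uM substrate and 2 nM coffee bean alpha-galactosidase, pH 5.9 citrate buffer, 20 min at room temperature, then NaOH/glycine stop. Titration 0.7 nM–77 uM, normalized to no-enzyme and enzyme controls, AC50 via Hill equation.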

Assay [17] addresses Ubiquitin carboxyl-terminal hydrolase 1 (Homo sapiens) (UniProt O94782). Briefly: Inhibitors of USP1/UAF1: Pilot qHTS (AID 504865).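 Also: rhodamine fluorescence freed from ubiquitin-rhodamine substrate followed over time; top concentration of the series differs between compounds; % is scaled to controls: 0 for no effect and ±100 for the full control effect; nearly all actives have a fitted effect of over 35% in size.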 The method in brief: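 USP1/UAF1 complex at 1 nM preincubated 15 min at room temperature with compound, then Ub-Rho substrate added at 150 nM final. Fluorescence (480/540 nm) read kinetically in 50 mM HEPES pH 7.8, 0.5 mM EDTA, 1 mM TCEP, 0.1 mg/ml BSA, 0.01% Tween-20.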

[18] abbreviates: measured here: cell count channel max response.
The mark [19] stands for this setting: measured here: lipid channel max response.

Sequence of Glucocorticoid receptor (Homo sapiens) (P04150 whole entry, looked up, the tested form may be a part): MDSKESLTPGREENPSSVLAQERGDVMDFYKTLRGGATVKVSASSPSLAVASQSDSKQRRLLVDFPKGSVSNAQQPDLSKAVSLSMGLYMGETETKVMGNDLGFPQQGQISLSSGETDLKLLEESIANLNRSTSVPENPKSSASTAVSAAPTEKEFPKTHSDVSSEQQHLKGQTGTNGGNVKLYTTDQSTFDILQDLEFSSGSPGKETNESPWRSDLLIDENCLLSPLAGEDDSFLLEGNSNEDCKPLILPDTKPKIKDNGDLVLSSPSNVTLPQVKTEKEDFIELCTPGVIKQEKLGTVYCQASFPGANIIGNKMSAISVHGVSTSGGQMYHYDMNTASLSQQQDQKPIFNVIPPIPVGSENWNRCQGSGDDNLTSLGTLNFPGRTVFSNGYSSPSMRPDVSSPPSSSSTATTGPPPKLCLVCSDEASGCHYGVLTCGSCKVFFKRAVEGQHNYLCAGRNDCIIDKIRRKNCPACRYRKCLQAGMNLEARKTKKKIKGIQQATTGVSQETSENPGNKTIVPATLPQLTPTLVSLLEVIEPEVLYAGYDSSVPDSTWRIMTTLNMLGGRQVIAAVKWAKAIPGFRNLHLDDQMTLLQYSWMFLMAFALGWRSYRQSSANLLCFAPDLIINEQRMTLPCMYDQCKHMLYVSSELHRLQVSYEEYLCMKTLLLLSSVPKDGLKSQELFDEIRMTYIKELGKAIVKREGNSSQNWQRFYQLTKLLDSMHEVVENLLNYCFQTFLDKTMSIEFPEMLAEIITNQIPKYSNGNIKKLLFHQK
Sequence of DNA dC->dU-editing enzyme APOBEC-3G (Homo sapiens) (Q9HC16 whole entry, looked up): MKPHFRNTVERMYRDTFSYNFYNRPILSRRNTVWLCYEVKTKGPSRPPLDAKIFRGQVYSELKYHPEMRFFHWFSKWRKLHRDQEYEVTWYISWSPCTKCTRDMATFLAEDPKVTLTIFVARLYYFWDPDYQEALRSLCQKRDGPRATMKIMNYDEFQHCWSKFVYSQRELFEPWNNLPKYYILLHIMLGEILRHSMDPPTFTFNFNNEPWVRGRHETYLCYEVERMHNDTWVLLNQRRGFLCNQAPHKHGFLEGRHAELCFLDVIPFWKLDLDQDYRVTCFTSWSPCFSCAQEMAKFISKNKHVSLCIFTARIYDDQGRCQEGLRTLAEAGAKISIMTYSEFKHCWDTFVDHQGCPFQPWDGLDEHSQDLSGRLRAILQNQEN
Sequence of 3',5'-cyclic-AMP phosphodiesterase 4B (Homo sapiens) (Q07343 whole entry, looked up): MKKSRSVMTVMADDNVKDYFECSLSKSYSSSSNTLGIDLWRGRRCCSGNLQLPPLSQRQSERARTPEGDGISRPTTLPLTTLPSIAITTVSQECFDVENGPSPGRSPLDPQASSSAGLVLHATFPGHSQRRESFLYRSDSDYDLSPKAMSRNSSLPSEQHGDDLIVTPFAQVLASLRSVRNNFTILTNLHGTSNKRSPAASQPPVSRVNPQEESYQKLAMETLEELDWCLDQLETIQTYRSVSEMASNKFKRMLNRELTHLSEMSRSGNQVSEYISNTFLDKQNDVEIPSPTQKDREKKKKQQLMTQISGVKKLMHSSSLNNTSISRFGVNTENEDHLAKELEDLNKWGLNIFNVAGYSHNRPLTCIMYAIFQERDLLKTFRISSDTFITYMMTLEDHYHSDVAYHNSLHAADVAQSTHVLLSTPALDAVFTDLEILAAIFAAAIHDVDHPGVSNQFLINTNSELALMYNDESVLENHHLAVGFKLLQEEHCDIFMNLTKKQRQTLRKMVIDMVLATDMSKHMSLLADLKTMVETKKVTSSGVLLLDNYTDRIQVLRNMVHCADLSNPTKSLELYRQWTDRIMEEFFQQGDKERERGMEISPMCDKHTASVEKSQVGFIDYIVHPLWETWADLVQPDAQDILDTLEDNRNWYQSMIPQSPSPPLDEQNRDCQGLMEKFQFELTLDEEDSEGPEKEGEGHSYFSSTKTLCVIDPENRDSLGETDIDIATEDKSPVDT
Sequence of Alpha-galactosidase A (Homo sapiens) (P06280 whole entry, looked up): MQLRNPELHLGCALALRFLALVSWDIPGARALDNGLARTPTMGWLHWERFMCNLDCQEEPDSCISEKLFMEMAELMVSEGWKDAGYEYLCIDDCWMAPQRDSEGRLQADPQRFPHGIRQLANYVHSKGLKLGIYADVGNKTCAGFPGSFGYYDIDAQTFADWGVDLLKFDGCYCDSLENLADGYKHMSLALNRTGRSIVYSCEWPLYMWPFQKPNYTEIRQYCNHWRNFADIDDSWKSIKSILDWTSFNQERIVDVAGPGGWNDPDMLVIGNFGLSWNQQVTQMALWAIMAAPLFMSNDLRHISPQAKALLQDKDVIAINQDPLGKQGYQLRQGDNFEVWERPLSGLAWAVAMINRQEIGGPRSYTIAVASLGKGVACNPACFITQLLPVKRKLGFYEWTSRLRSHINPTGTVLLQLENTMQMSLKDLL
Sequence of Alpha-galactosidase (Coffea arabica) (Q42656 whole entry, looked up): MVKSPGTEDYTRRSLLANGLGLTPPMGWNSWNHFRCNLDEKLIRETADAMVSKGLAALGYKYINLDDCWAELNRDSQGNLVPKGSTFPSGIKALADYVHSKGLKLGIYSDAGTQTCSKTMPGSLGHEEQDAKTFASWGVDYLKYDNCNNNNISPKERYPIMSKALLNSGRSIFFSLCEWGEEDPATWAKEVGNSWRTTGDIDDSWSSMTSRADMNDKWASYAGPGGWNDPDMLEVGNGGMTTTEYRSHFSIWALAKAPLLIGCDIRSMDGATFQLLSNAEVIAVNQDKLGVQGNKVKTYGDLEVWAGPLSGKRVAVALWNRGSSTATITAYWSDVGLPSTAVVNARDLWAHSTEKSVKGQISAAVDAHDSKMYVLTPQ
Sequence of Pyruvate kinase PKM (Homo sapiens) (P14618 whole entry, looked up): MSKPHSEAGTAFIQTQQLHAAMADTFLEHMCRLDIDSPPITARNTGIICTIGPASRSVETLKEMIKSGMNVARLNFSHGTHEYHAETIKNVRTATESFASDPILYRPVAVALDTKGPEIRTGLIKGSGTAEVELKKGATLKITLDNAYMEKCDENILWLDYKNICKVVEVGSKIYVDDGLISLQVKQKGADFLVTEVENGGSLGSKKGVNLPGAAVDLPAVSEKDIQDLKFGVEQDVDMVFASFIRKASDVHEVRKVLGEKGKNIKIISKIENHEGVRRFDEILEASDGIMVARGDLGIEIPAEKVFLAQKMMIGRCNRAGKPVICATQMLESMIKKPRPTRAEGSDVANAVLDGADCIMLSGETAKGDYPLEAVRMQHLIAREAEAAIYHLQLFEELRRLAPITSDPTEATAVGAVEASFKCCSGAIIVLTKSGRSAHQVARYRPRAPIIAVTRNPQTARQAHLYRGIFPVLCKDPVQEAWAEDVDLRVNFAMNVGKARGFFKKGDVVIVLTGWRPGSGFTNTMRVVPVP
Sequence of Guanine nucleotide-binding protein G(i) subunit alpha-1 (Homo sapiens) (P63096 whole entry, looked up): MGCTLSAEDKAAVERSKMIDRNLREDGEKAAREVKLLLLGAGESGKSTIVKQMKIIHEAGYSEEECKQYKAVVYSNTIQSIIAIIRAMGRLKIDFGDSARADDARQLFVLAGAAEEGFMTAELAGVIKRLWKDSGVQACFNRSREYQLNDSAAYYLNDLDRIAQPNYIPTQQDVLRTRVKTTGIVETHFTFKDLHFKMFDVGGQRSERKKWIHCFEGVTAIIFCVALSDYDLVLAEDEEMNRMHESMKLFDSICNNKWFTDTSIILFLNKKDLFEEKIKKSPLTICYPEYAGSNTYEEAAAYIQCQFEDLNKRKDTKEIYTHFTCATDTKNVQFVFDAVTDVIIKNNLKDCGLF
Sequence of Ubiquitin carboxyl-terminal hydrolase 1 (Homo sapiens) (O94782 whole entry, looked up): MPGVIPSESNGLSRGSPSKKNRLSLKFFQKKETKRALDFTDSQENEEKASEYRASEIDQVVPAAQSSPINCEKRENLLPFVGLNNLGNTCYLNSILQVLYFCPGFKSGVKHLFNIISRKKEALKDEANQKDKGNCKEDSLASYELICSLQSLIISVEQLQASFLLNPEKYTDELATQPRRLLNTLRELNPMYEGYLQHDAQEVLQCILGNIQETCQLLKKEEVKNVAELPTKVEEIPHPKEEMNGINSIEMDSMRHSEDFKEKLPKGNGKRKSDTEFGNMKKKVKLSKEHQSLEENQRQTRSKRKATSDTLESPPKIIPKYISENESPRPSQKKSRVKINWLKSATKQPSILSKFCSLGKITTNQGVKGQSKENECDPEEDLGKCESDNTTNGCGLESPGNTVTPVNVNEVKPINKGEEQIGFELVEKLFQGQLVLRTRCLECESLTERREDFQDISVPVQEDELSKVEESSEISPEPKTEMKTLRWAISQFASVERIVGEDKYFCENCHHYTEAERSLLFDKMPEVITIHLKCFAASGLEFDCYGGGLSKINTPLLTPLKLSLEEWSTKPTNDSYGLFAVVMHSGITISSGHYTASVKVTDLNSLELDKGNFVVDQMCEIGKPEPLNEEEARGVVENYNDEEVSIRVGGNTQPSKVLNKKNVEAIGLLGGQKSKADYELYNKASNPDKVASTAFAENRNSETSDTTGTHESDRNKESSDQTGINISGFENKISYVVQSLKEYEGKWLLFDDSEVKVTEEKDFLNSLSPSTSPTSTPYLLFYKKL
Sequence of Pyruvate kinase (Leishmania mexicana) (Q27686 2-499 E452W): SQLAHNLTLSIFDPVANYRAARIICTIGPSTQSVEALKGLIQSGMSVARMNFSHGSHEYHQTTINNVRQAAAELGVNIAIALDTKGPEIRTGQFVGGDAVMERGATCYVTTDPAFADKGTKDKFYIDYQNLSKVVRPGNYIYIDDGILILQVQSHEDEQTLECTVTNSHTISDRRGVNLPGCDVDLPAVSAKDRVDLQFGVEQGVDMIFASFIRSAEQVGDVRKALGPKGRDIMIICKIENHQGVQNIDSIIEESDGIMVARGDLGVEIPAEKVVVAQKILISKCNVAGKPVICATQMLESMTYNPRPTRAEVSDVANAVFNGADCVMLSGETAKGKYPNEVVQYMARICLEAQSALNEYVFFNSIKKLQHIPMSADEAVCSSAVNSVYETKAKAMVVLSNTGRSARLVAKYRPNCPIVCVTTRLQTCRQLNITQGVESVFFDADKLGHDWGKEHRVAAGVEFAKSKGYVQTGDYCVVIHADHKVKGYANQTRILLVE

For the compound `N[C@@H](CCP(=O)(O)O)C(=O)O`, the activity change, negative = inhibition was 9.69% [at 7.69 µM] (inactive) in assay [1] and -1.66% (inactive) in assay [7]. Besides, the activity, negative = inhibition in assay [2] is 11.7% [at 7.69 µM] (inactive). Further, the Potency in assay [3] was > 46 µM (inactive); in [4], > 46 µM (inactive) and > 9.22 µM (inactive). Moreover, the compound was called inactive in assay [5]. Moreover, the Potency result in assay [6], in assay [8], in assay [9] and in [10] was “inactive” each time. In addition, the values for the max response in assay [7] (setting [18]) and in assay [7] (setting [19]) were -5.2% and -9.13%, respectively.
As to `c1ccc(C2CNCc3ccccc32)cc1` (stereo unspecified), the Potency result in assay [9] and in assay [10] was “inactive” each time.
For the compound `CC1CC2CCC(O2)C(C)C(=O)OC(C)CC2CCC(O2)C(C)C(=O)OC(C)CC2CCC(O2)C(C)C(=O)OC(C)CC2CCC(O2)C(C)C(=O)O1` (stereo unspecified), the Potency result in assay [9] and in [10] was “inactive” throughout.
On to `C[C@H](NC(=O)[C@@H](N)Cc1ccc(O)cc1)C(=O)N[C@@H](Cc1ccccc1)C(=O)NCC(=O)N[C@@H](Cc1ccc(O)cc1)C(=O)N1CCC[C@H]1C(=O)N[C@@H](CO)C(N)=O`, for which the activity change, negative = inhibition is 8.07% [at 6.83 µM] (inactive) in assay [9] and -16.9% [at 3.88 µM] (inactive) in assay [10].
Consider `N[C@@H](Cn1cc(I)c(=O)[nH]c1=O)C(=O)O`, for which the Potency in [3] and in [4] was > 46 µM (inactive) throughout. The call in assay [11], in assay [12], in assay [13], in assay [14], in assay [15] and in assay [16] was inactive. Further, the activity change, negative = inhibition in assay [7] was 1.49% (inactive) and 0.139% (inactive). Besides, the max response in [7] (setting [18]) is 1.2% and -23.8%; in assay [7] (setting [19]) it was 4.16% and -23.5%. The Potency entry in assay [17], in [8], in [9] and in assay [10] was “inactive” in each case.
Take `CC(C)C[C@H](NC(=O)[C@H](Cc1ccccc1)NC(=O)CNC(=O)[C@H](CO)NC(=O)[C@@H](N)Cc1ccc(O)cc1)C(=O)N[C@H](C(=O)O)[C@H](C)O`: the activity change, negative = inhibition in [9] is 10.8% [at 6.83 µM] (inactive); in assay [10] it was -28.8% [at 3.88 µM] (inactive).
For the compound `CCc1cccc(CC)c1NC1=NCCN1`, the Potency entry in [9] and in assay [10] was “inactive” throughout.
On to `CC(C)[C@]1(O)[C@@H](OC(=O)c2ccc[nH]2)[C@@]2(O)[C@@]3(C)C[C@]4(O)O[C@@]5([C@H](O)[C@@H](C)CC[C@]35O)[C@@]2(O)C41C`, for which the Potency result in assay [9] and in assay [10] was “inactive” throughout.
As for `CCCCC/C=C\C/C=C\C/C=C\CCCCCCC(=O)NCCO`, the activity change, negative = inhibition in assay [9] was 14.4% [at 6.83 µM] (inactive); in [10], -18.9% [at 3.88 µM] (inactive).
